{
  "source": "the supplement of paper PMC11219838",
  "note": "A number with no mark means an inactive call.",
  "data": [
    {"tested_on": "Caenorhabditis elegans L1 (N2)", "assay": "survival and reproduction score of C. elegans L1 (0: 0-10 living worms, 1: 11-20, 2: 21-50, 3: >50, 4: overgrown) (score 0-4); higher = more worms, less nematicidal, active = 1 or less; extreme values may be limits of the assay", "conditions": "60 µM; 6 days; temperature: 20 °C", "method_in_brief": "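In liquid NGM with E. coli HB101, approximately 20 synchronized C. elegans N2 L1s per 96-well well were exposed to compound at 60 µM final (0.6% v/v DMSO) for 6 days at 20 °C with shaking at 200 rpm in sealed plates. Survival and reproduction were judged under a dissection microscope as an ordinal rating of living worms per well. Ratings went from 0 (0–10 worms) to 4 (overgrown, starved) and were averaged over two biological replicates.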", "values": [
      {"compound": "COc1ccc(-c2noc(COc3ccc(Cl)cc3)n2)cc1", "survival and reproduction score": 4},
      {"compound": "CCOc1ccccc1-c1nnc(SCC(=O)NC(C)CC)o1", "note": "(centres undefined)", "survival and reproduction score": 4},
      {"compound": "CC(C)c1ccc(OCc2nc(-c3ccncc3)no2)c(Br)c1", "survival and reproduction score": 4},
      {"compound": "Cc1c(C(=O)CSc2nnc(-c3ccccc3)o2)c2ccccc2n1C", "survival and reproduction score": 4},
      {"compound": "O=C(CSc1nnc(-c2ccco2)o1)Nc1ccc(Br)cn1", "survival and reproduction score": 4},
      {"compound": "O=C(CSc1nnc(-c2cccnc2)o1)c1ccc(Br)cc1", "survival and reproduction score": 4},
      {"compound": "Fc1ccc(-c2noc(-c3ccc(F)cc3)n2)cc1", "survival and reproduction score": "0 (active)"},
      {"compound": "COc1ccc(-c2noc(COc3ccccc3Cl)n2)cc1", "survival and reproduction score": 4},
      {"compound": "CCOC(=O)c1c(NC(=O)CSc2nnc(-c3ccccc3OCC)o2)sc(C(C)=O)c1C", "survival and reproduction score": 4},
      {"compound": "Cc1ccccc1-c1nc(-c2ccccc2Cl)no1", "survival and reproduction score": "0 (active)"},
      {"compound": "COc1ccc(Cl)cc1-c1noc(-c2ccc(Cl)cc2)n1", "survival and reproduction score": 4},
      {"compound": "COc1ccc(-c2noc(-c3cccc(Br)c3)n2)cc1", "survival and reproduction score": 4},
      {"compound": "O=C(CSc1nnc(-c2cccc(Br)c2)o1)Nc1ccccn1", "survival and reproduction score": 4},
      {"compound": "Clc1ccc(-c2nnc(SCc3ccccc3)o2)c(Cl)c1", "survival and reproduction score": 4},
      {"compound": "Cc1ccc(SCc2nc(-c3cccnc3)no2)cc1", "survival and reproduction score": 1.5},
      {"compound": "Cc1ccc(-c2nnc(SCc3ccccc3)o2)cc1", "survival and reproduction score": "0 (active)"},
      {"compound": "COc1ccc(-c2noc(-c3ccc(Br)cc3)n2)cc1", "survival and reproduction score": "0 (active)"},
      {"compound": "COc1ccc(C(=O)Nc2ccc(-c3nnc(SCc4ccccc4)o3)cc2)cc1", "survival and reproduction score": 4},
      {"compound": "COc1ccc(OCc2nc(-c3ccccc3)no2)cc1", "survival and reproduction score": 4}
    ]}
  ]
}
